Reference: ChEMBL document CHEMBL2218924, “A broad activity screen in support of a chemogenomic map for kinase signalling research and drug discovery” (Biochem J, 2013)

Key:
[1] = biological target: T1, Ephrin type-B receptor 1 (Homo sapiens) (UniProt P54762); conditions: at 10 µM
T1 sequence (whole entry): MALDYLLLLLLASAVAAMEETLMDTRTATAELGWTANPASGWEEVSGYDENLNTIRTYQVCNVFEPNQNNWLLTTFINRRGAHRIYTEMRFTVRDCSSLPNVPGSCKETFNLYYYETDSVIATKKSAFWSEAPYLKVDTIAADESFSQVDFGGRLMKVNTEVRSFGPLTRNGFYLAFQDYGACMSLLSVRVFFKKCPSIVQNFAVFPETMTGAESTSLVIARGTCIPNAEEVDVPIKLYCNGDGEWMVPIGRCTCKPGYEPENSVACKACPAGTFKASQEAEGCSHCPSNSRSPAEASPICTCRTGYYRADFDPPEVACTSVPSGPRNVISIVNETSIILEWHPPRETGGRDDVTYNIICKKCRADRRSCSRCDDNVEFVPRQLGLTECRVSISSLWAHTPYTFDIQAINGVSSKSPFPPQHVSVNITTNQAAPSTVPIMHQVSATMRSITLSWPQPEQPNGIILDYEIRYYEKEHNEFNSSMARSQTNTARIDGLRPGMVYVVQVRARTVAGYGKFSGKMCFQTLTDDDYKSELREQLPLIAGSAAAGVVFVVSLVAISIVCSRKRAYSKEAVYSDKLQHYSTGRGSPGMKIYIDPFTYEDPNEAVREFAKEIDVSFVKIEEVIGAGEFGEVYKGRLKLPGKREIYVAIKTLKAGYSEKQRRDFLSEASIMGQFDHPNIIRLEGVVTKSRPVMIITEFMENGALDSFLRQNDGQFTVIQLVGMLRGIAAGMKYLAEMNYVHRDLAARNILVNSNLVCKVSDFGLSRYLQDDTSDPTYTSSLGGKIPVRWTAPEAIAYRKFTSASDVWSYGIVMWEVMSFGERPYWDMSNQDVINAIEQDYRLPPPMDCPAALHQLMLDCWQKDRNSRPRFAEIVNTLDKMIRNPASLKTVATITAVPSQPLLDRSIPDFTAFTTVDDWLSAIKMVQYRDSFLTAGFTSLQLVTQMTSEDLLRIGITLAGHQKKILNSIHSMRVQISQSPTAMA

[2] = biological target: T2, Ephrin type-B receptor 2 (Homo sapiens) (UniProt P29323); conditions: at 1 µM
T2 sequence (whole entry): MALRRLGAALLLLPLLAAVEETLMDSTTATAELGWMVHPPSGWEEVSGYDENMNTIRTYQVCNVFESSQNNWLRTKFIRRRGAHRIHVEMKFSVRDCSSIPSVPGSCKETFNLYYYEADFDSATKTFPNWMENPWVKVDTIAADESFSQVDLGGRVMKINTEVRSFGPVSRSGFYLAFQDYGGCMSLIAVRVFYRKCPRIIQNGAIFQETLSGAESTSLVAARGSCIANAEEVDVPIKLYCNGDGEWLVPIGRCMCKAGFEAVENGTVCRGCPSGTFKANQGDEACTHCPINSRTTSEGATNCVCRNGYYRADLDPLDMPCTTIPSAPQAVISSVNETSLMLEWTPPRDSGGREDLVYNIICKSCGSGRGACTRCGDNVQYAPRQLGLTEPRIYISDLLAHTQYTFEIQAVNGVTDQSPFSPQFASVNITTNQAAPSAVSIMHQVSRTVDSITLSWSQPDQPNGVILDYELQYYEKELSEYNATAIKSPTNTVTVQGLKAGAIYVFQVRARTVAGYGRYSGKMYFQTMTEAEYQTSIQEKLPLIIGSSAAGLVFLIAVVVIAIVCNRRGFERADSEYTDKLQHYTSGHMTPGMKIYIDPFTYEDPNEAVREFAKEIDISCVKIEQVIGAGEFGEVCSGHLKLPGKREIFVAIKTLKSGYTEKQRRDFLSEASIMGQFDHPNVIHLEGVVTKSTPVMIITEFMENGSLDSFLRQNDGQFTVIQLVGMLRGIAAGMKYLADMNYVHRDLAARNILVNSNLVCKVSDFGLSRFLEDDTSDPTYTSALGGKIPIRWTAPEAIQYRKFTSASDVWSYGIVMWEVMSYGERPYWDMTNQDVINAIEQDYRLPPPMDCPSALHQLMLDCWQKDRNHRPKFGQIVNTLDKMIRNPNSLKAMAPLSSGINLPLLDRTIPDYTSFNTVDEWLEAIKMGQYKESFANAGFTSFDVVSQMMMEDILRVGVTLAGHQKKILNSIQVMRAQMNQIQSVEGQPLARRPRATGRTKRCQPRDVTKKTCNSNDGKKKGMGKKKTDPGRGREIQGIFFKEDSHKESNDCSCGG

[3] = biological target: T2, Ephrin type-B receptor 2 (Homo sapiens); conditions: at 10 µM
[4] = biological target: T3, Ephrin type-B receptor 3 (Homo sapiens) (UniProt P54753); conditions: at 1 µM
T3 sequence (whole entry): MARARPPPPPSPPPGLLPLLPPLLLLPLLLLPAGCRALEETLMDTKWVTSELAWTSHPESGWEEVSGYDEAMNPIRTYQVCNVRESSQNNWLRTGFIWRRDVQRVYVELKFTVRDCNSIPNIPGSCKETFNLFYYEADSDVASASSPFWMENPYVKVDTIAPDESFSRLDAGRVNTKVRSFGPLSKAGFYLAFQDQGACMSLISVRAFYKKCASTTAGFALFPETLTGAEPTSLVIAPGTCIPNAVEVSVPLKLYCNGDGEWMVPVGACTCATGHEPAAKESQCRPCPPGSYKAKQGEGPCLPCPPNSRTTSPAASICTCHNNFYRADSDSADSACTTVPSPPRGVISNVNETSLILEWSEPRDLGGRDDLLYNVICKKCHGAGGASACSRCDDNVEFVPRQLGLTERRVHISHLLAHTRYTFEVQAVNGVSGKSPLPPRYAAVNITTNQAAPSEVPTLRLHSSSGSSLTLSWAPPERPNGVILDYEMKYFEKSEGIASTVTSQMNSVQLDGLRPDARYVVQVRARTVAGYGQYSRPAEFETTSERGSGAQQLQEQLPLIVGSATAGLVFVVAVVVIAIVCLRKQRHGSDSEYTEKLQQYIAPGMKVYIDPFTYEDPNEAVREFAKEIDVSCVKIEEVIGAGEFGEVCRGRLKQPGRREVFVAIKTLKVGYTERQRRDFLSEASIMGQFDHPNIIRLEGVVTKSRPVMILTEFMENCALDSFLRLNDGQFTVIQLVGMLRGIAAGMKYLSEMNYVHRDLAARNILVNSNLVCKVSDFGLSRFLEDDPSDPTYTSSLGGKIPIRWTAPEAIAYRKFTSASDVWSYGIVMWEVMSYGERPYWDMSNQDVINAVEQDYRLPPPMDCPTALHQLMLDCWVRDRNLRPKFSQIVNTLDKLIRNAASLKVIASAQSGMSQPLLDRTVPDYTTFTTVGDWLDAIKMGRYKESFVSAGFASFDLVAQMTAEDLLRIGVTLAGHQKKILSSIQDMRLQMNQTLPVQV

[5] = biological target: T3, Ephrin type-B receptor 3 (Homo sapiens); conditions: at 10 µM
[6] = biological target: T4, Ephrin type-B receptor 4 (Homo sapiens) (UniProt P54760); conditions: at 1 µM
T4 sequence (whole entry): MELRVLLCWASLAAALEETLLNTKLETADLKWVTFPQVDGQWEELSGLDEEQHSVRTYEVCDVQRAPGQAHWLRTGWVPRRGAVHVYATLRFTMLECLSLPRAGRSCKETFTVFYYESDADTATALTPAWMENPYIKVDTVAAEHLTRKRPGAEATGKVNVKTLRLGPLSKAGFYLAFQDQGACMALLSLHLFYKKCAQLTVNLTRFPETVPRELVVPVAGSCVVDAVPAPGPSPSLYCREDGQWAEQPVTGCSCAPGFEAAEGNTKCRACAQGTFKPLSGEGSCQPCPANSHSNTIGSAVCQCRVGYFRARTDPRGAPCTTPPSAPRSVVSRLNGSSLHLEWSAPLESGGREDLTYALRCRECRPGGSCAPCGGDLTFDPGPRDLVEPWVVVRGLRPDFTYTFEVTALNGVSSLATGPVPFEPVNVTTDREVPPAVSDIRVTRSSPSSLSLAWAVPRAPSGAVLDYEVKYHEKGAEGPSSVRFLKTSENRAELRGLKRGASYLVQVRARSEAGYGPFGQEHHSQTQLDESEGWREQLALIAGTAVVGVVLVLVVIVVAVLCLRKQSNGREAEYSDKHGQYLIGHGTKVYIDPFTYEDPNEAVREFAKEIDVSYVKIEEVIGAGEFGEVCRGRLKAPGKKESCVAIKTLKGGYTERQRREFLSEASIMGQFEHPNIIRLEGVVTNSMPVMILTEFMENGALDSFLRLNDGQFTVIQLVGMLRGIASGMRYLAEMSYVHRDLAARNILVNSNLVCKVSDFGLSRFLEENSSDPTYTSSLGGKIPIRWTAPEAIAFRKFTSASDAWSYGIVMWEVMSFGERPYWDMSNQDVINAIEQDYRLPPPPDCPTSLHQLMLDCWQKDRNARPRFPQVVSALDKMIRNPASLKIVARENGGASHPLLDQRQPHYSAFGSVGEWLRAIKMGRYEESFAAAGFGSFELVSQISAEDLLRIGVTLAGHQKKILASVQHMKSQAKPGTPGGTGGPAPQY

[7] = biological target: T4, Ephrin type-B receptor 4 (Homo sapiens); conditions: at 10 µM
[8] = biological target: Receptor tyrosine-protein kinase erbB-4 (Homo sapiens) (UniProt Q15303); conditions: at 1 µM
Chain of Receptor tyrosine-protein kinase erbB-4 (Homo sapiens) (Q15303 whole entry): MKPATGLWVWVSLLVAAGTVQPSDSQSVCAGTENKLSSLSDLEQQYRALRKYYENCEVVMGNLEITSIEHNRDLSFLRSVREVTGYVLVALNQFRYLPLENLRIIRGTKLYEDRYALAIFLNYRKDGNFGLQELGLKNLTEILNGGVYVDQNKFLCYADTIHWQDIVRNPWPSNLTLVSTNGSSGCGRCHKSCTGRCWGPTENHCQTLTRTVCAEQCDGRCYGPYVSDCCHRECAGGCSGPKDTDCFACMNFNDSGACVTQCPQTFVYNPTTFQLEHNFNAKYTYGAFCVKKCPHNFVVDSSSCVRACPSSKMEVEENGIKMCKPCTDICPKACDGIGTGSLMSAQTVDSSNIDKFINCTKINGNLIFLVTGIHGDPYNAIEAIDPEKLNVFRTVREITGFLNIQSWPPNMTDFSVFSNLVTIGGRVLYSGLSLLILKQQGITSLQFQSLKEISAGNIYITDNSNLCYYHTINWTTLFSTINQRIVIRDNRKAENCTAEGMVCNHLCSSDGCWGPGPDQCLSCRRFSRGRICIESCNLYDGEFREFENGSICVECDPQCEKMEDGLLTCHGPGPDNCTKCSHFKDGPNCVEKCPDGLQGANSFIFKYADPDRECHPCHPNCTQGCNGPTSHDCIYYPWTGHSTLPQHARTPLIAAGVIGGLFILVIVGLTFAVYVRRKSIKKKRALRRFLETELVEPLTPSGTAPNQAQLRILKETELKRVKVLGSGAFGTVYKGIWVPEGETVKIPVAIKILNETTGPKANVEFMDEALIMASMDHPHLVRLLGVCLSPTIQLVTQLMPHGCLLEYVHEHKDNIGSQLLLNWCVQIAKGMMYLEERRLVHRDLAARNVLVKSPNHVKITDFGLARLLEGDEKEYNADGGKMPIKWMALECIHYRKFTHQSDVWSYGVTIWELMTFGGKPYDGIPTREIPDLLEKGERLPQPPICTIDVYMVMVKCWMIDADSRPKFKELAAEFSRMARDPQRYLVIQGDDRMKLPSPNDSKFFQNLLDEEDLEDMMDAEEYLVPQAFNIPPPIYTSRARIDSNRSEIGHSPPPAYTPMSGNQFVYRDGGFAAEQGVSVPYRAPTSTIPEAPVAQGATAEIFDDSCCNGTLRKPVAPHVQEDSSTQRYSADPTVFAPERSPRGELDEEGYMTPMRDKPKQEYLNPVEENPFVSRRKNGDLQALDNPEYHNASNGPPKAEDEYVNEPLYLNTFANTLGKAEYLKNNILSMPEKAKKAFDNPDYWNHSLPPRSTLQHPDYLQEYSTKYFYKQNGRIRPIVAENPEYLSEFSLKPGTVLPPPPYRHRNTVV

[9] = biological target: Receptor tyrosine-protein kinase erbB-4 (Homo sapiens) (UniProt Q15303); conditions: at 10 µM
[10] = biological target: Focal adhesion kinase 1 (Homo sapiens) (UniProt Q05397); conditions: at 1 µM
Chain of Focal adhesion kinase 1 (Homo sapiens) (Q05397 2-1052 limits assumed): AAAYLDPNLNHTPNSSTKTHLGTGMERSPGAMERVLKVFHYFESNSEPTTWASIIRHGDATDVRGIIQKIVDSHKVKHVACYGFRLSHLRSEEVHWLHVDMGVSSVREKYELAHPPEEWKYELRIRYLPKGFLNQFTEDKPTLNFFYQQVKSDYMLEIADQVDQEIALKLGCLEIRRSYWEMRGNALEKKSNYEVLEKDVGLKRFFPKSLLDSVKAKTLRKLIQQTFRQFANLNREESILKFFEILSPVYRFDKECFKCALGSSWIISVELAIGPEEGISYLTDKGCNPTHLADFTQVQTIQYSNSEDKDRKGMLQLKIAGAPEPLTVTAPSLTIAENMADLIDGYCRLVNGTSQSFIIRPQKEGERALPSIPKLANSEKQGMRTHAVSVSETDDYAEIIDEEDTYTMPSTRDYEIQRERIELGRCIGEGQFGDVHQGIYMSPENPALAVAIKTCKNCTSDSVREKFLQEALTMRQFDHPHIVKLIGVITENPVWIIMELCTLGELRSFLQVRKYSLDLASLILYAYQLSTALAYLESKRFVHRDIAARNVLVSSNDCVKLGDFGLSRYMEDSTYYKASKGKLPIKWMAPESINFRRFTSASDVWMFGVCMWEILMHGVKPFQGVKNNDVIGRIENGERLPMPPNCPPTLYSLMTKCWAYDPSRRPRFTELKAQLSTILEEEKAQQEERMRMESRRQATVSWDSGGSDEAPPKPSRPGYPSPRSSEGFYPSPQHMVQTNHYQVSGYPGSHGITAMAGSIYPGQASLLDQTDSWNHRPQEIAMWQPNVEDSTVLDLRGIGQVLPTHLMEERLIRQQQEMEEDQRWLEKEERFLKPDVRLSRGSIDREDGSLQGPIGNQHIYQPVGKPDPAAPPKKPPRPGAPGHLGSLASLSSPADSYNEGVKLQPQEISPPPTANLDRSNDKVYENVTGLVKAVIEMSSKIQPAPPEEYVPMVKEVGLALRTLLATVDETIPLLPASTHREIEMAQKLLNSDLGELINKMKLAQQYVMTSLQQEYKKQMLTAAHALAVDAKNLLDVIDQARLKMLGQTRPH

SMILES: COc1ccc(CNc2nc(N(CCO)CCO)nc3c2ncn3C(C)C)cc1
- residual activity [1]: 77%
- residual activity [2]: 113%
- residual activity [3]: 106%
- residual activity [4]: 113% (inactive)
- residual activity [5]: 107%
- residual activity [6]: 87%
- residual activity [7]: 77%
- residual activity [8]: 91%
- residual activity [9]: 101%
- residual activity [10]: 91%
